Compounds without any hit were thinned out: in the full panel of roughly 83,000, 20% have a hit.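 How to read the values: 0–100, growth inhibition (40 = 60% inhibited); 0, no net growth; -100 to 0, cell death (-40 = 40% of starting cells died; -100 = all dead).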 Active and inactive are the calls of the source. How the source made its calls: active means growth percent below 10; inactive means the rest.
What was measured:
Assay in all cases: NCI-60 one-dose screen, 48 h (100 = growth as untreated, 0 = no growth, -100 = all killed)
Conditions in all cases: 10 µM unless noted
NCI-H23 lung = test system: NCI-H23 lung
NCI-H226 lung = test system: NCI-H226 lung
NCI-H322M lung = test system: NCI-H322M lung
HOP-62 NSCLC = test system: HOP-62 NSCLC
NCI-H460 lung = test system: NCI-H460 lung
HOP-92 NSCLC = test system: HOP-92 NSCLC
NCI-H522 lung = test system: NCI-H522 lung
A549/ATCC NSCLC = test system: A549/ATCC NSCLC
786-0 renal = test system: 786-0 renal
COLO 205 colon = test system: COLO 205 colon

Measured: growth

COc1ccc2c(c1)oc1c(C)c3c(c(C)c12)C(=O)N(CCOS(C)(=O)=O)C3=O
inactive: NCI-H23 lung 94.2% | NCI-H226 lung 106% | NCI-H322M lung 96.7% | HOP-62 NSCLC 103% | NCI-H460 lung 94% | HOP-92 NSCLC 113% | NCI-H522 lung 87.7% | A549/ATCC NSCLC 109% | 786-0 renal 95.2% | COLO 205 colon 107%

O=C(/C=C/c1ccccc1)c1cccc2ccccc12
inactive: NCI-H23 lung 26.2% | NCI-H226 lung 41.2% | NCI-H322M lung 57.5% | HOP-62 NSCLC 37.7% | NCI-H460 lung 10.6% | HOP-92 NSCLC 47.3% | NCI-H522 lung 17.2% | A549/ATCC NSCLC 39% | 786-0 renal 83.5% | COLO 205 colon 97.7%

CCN(CC)C(=O)C1=C(C)NC(=O)NC1c1ccc2c(c1)OCO2 (stereo not given)
inactive: NCI-H23 lung 103% | NCI-H226 lung 100% | NCI-H322M lung 109% | HOP-62 NSCLC 105% | NCI-H460 lung 106% | HOP-92 NSCLC 109% | NCI-H522 lung 96.6% | A549/ATCC NSCLC 106% | 786-0 renal 106% | COLO 205 colon 114%

CCOC(=O)c1c(C)nc2ccccc2c1/C=C/c1ccc(F)cc1
inactive: NCI-H23 lung 51.3% | NCI-H226 lung 73.9% | NCI-H322M lung 94.7% | HOP-62 NSCLC 80.9% | NCI-H460 lung 81.7% | HOP-92 NSCLC 42.1% | NCI-H522 lung 53.8% | A549/ATCC NSCLC 57.7% | 786-0 renal 79.5% | COLO 205 colon 83.6%

N#C/C(=C\c1ccc(-c2cccc(Cl)c2)o1)C(=O)Nc1ncc(Cc2ccc(Cl)cc2)s1
inactive: NCI-H23 lung 59.6% | NCI-H226 lung 74% | NCI-H322M lung 33.6% | HOP-62 NSCLC 15.9% | NCI-H460 lung 25% | HOP-92 NSCLC 79.8% | NCI-H522 lung 83.4% | A549/ATCC NSCLC 31.6% | 786-0 renal 37.3% | COLO 205 colon 83.7%

C=C(C)[C@@H]1CC[C@]2(CO)CC[C@]3(C)[C@H](CC[C@@H]4[C@@](C)(CCCN)[C@H](C(=C)C)CC[C@]43C)[C@@H]12
active: NCI-H23 lung -70.1% | NCI-H322M lung -53.9% | HOP-62 NSCLC -62.8% | NCI-H460 lung -93.8% | HOP-92 NSCLC -41% | NCI-H522 lung -48.6% | A549/ATCC NSCLC -68.8% | 786-0 renal -98.5% | COLO 205 colon -58%
inactive: NCI-H226 lung 13.1%

CN1C(=O)/C(=C/c2ccc(C(=O)Nc3ncc(Cc4cccc(C(F)(F)F)c4)s3)cc2)SC1=S
inactive: NCI-H23 lung 37.5% | NCI-H226 lung 58% | NCI-H322M lung 69.5% | HOP-62 NSCLC 58.5% | NCI-H460 lung 30.1% | HOP-92 NSCLC 27.3% | NCI-H522 lung 35.5% | A549/ATCC NSCLC 47.4% | 786-0 renal 65% | COLO 205 colon 53%

C[C@H]1[C@H](C)CC[C@]2(C(=O)NCCNCCN)CC[C@]3(C)C(=CC[C@@H]4[C@@]5(C)CCC(=O)C(C)(C)[C@@H]5CC[C@]43C)[C@H]12
active: NCI-H460 lung -80% | COLO 205 colon -49.9%
inactive: NCI-H23 lung 94.2% | NCI-H226 lung 99.3% | NCI-H322M lung 85% | HOP-62 NSCLC 81.1% | HOP-92 NSCLC 52.9% | NCI-H522 lung 54.3% | A549/ATCC NSCLC 42.4% | 786-0 renal 80.7%

COC(=O)c1c(C)nc(C)c2c1C(=O)C=C(NCc1ccccc1)C2=O
inactive: NCI-H23 lung 72% | NCI-H226 lung 93.9% | NCI-H322M lung 92.5% | HOP-62 NSCLC 91.2% | NCI-H460 lung 67.1% | HOP-92 NSCLC 117% | NCI-H522 lung 78.8% | A549/ATCC NSCLC 103% | 786-0 renal 84.7% | COLO 205 colon 78.5%

Fc1ccc2[nH]cc(-c3nc(-c4c[nH]c5c(Cl)nccc45)cs3)c2c1
active: NCI-H460 lung 4.9% | 786-0 renal -19.4%
inactive: NCI-H23 lung 60.4% | NCI-H226 lung 40% | NCI-H322M lung 76.7% | HOP-62 NSCLC 57.1% | HOP-92 NSCLC 36.4% | NCI-H522 lung 16.7% | A549/ATCC NSCLC 22.5% | COLO 205 colon 25.2%

COc1ccc(C=Nc2c(C(=O)Nc3cccc(Cl)c3C)sc3nc(C)c(C(=O)/C=C/c4ccc(OC)cc4)cc23)cc1
active: NCI-H460 lung 8.92% | NCI-H522 lung 0.467%
inactive: NCI-H23 lung 31.2% | NCI-H226 lung 53.8% | NCI-H322M lung 43.1% | HOP-62 NSCLC 46.5% | HOP-92 NSCLC 79.2% | A549/ATCC NSCLC 30.8% | 786-0 renal 21.5% | COLO 205 colon 11.2%

Nc1cccc(-c2ccc(COc3ccc(CC4SC(=O)NC4=O)cc3)cc2)c1 (stereo not given)
inactive: NCI-H23 lung 70.5% | NCI-H226 lung 94.1% | NCI-H322M lung 89.6% | HOP-62 NSCLC 48.4% | NCI-H460 lung 43.8% | HOP-92 NSCLC 42.3% | NCI-H522 lung 29.7% | A549/ATCC NSCLC 44.8% | 786-0 renal 77.9% | COLO 205 colon 101%

COc1ccc(/C=C/C(c2cc(OC)c(OC)c(OC)c2)n2cncn2)cc1O (stereo not given)
inactive: NCI-H23 lung 41.5% | NCI-H226 lung 62.2% | NCI-H322M lung 54.7% | HOP-62 NSCLC 22.5% | NCI-H460 lung 13.3% | HOP-92 NSCLC 48% | NCI-H522 lung 13% | A549/ATCC NSCLC 40.1% | 786-0 renal 23.3% | COLO 205 colon 60.6%

COc1cc(C=C2C(=O)NC(=S)NC2=O)cc(CN2CCCC2)c1O
inactive: NCI-H23 lung 103% | NCI-H226 lung 103% | NCI-H322M lung 105% | HOP-62 NSCLC 103% | NCI-H460 lung 109% | HOP-92 NSCLC 92.8% | NCI-H522 lung 96.4% | A549/ATCC NSCLC 96.6% | 786-0 renal 102% | COLO 205 colon 120%

N#Cc1ccc(/C=C/c2cn(-c3ccccc3)nc2-c2cccc([N+](=O)[O-])c2)cc1
inactive: NCI-H23 lung 56.4% | NCI-H322M lung 62.9% | HOP-62 NSCLC 37.8% | NCI-H460 lung 40.1% | HOP-92 NSCLC 74.6% | NCI-H522 lung 20.1% | A549/ATCC NSCLC 49.5% | 786-0 renal 58.7% | COLO 205 colon 83.6%
active: NCI-H226 lung 6.28%

Cc1ncc(C(=O)Nc2ccc(CN3CCN(C)CC3)c(C(F)(F)F)c2)cc1C#Cc1cnc(N)c2ccc(C#N)cc12
inactive: NCI-H23 lung 29.5% | NCI-H322M lung 27.9% | NCI-H460 lung 11.2% | NCI-H522 lung 27.2% | A549/ATCC NSCLC 22.9%
active: NCI-H226 lung 0.011% | HOP-62 NSCLC -7.92% | HOP-92 NSCLC -20.2% | 786-0 renal -70.1% | COLO 205 colon 5.29%

CCSc1ccnc(N)n1
inactive: NCI-H23 lung 120% | NCI-H226 lung 101% | NCI-H322M lung 106% | HOP-62 NSCLC 94% | NCI-H460 lung 113% | HOP-92 NSCLC 98% | NCI-H522 lung 105% | A549/ATCC NSCLC 118% | 786-0 renal 98.3% | COLO 205 colon 125%

C=CN(C(=O)N1CCN(c2cc3c(cc2F)c(=O)c(C(=O)O)cn3C2CC2)CC1)c1nc(-c2ccccc2)cs1
inactive: NCI-H23 lung 101% | NCI-H226 lung 98.1% | NCI-H322M lung 84.1% | HOP-62 NSCLC 98.4% | NCI-H460 lung 104% | HOP-92 NSCLC 90.6% | NCI-H522 lung 81.4% | A549/ATCC NSCLC 102% | 786-0 renal 90.1% | COLO 205 colon 98.5%

C#Cc1cccc(Nc2ncnc3cc(NC(=O)CCl)ccc23)c1
active: NCI-H23 lung -63.5% | NCI-H226 lung -42.2% | NCI-H322M lung -16.4% | HOP-62 NSCLC -70.3% | NCI-H460 lung -58.7% | HOP-92 NSCLC -75.3% | NCI-H522 lung -66% | A549/ATCC NSCLC -23.7% | 786-0 renal -79.3% | COLO 205 colon -70.4%

[N-]=[N+]=NCC1OC(n2cnc3c(NC(=O)Nc4ccccc4)ncnc32)C2OC(=O)CC12 (stereo not given)
inactive: NCI-H23 lung 106% | NCI-H226 lung 106% | NCI-H322M lung 99.8% | HOP-62 NSCLC 98.1% | NCI-H460 lung 112% | HOP-92 NSCLC 86.9% | NCI-H522 lung 107% | A549/ATCC NSCLC 95.2% | 786-0 renal 105% | COLO 205 colon 105%

CN1CCN(c2ccc(NC3=CC(=O)c4ncncc4C3=O)cc2)CC1
active: NCI-H23 lung -43.5% | NCI-H226 lung -47.7% | HOP-62 NSCLC -87.5% | NCI-H460 lung -24.4% | HOP-92 NSCLC -61.7% | NCI-H522 lung -56.7% | A549/ATCC NSCLC -7.95% | 786-0 renal -50.5% | COLO 205 colon -69.8%
inactive: NCI-H322M lung 10.8%

COc1ccc(-c2nc3c(c(-c4ccc(Cl)cc4)nn3-c3ccccc3)c(-c3ccccc3)c2C#N)cc1
inactive: NCI-H23 lung 103% | NCI-H226 lung 97.4% | NCI-H322M lung 102% | HOP-62 NSCLC 111% | NCI-H460 lung 104% | HOP-92 NSCLC 120% | NCI-H522 lung 96.3% | A549/ATCC NSCLC 95.9% | 786-0 renal 108% | COLO 205 colon 118%

CN(C)C1CN(C(=O)c2cc(-c3ccc4ncnc(N5CCc6cc(F)c(Cl)cc65)c4c3)cnc2N)C1
active: NCI-H322M lung 5.68% | HOP-92 NSCLC -15% | A549/ATCC NSCLC 6.53% | 786-0 renal 7.47%
inactive: NCI-H23 lung 23.9% | NCI-H226 lung 30.7% | HOP-62 NSCLC 16.5% | NCI-H460 lung 12.7% | NCI-H522 lung 16.3% | COLO 205 colon 20.4%

N#Cc1ccc(O)c(C2=NCC(c3ccc(-c4ccccc4)cc3)O2)c1 (stereo not given)
active: HOP-62 NSCLC 2.79% | NCI-H460 lung 1.31% | NCI-H522 lung -8.42% | A549/ATCC NSCLC 2.62% | COLO 205 colon 1.08%
inactive: NCI-H23 lung 27.8% | NCI-H226 lung 29.8% | NCI-H322M lung 33% | HOP-92 NSCLC 35% | 786-0 renal 20.1%

COc1ccc(C(c2cc(OC)c(OC)c(OC)c2)N2CCCCC2)cc1 (stereo not given)
inactive: NCI-H23 lung 59.3% | NCI-H226 lung 55.5% | NCI-H322M lung 47.9% | HOP-62 NSCLC 29.8% | NCI-H460 lung 19.4% | HOP-92 NSCLC 44.1% | NCI-H522 lung 19.9% | A549/ATCC NSCLC 49.1% | 786-0 renal 38.8% | COLO 205 colon 16.1%

C[N+]1=C(/C=C/c2ccccc2Cl)C(C)(C)c2ccccc21
inactive: NCI-H23 lung 74.3% | NCI-H226 lung 80% | NCI-H322M lung 98.6% | HOP-62 NSCLC 98.7% | NCI-H460 lung 103% | HOP-92 NSCLC 90.1% | NCI-H522 lung 81.8% | A549/ATCC NSCLC 92.5% | 786-0 renal 95.9% | COLO 205 colon 95.9%

Reference: PubChem BioAssay (NCI)
